The entries come from a sample that favours hits as a whole.
Algae TAG accum: inducers of TAG accumulation in Chlamydomonas, primary screen, qHTS, Chlamydomonas reinhardtii | Nile Red fluorescence, 72 h | calls only at 10 µM (by protocol) | 44,000 tested, 0.84% active | AID 1159537, 2015; call rule not given here;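 also: hits raise Nile Red signal meaning more stored TAG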
Numbers without * were called inactive; i = inactive; + = active, no number.

SMILES	Algae TAG accum
O=[N+]([O-])c1ccc(C2Nc3c(O)ccc(Br)c3C3C=CCC32)cc1 (stereo not drawn)	i
Cc1cc(C)nc(NC(=O)c2ccccc2Cl)n1	i
CCN(CC)S(=O)(=O)c1ccc(OC)c(NC(=O)c2ccccc2)c1	i
COc1ccc(Cl)cc1C(=O)Nc1ccc(C)c([N+](=O)[O-])c1	i
C=CCn1c(SCC(=O)O)nnc1-c1ccc([N+](=O)[O-])cc1	+
Nc1ccc(C(=O)Nc2ccc(Cl)cc2Cl)cc1	+
CCc1ccc(CN2CCSCC2)cc1	i
O=C(Nc1sc2c(c1C(=O)N1CCOCC1)CCC2)c1ccccc1Cl	i
CC(=O)c1cccc(NC(=O)c2cc(Br)ccc2Cl)c1	i
CN1CCN(CCCOc2ccc(OCc3ccccc3)cc2)CC1	i
CCCN1CCC(N(C)CCN(C)C)CC1	i
O=C(Nc1nnc(-c2ccc(Br)cc2)s1)Nc1ccccc1F	i
O=[N+]([O-])c1ccc(N2CCCC2)cc1N1CCN(Cc2ccccc2)CC1	i
COc1cccc(N2CCN(Cc3ccco3)CC2)c1	i
Cc1ccc(OCCCCN2CCCC2)c(C)c1	+
CCc1ccc(CN(C)C2CCN(C)CC2)cc1	+
CSc1cccc(NS(=O)(=O)c2ccccc2[N+](=O)[O-])c1	i
CCN1CCN(CC2CC3C=CC2C3)CC1 (stereo not drawn)	i
CCC1CCC(N[C@H]2CCCCNC2=O)CC1 (stereo partly drawn)	i
CC1(C)CC(=O)C2=C(C1)OC(N)=C(C#N)C21CCCC1	i
Cc1cc(Cl)ccc1OCC(O)CN1CCN(C)CC1 (stereo not drawn)	+
Cc1ccc(OCC(O)CN2CCN(c3ccccc3)CC2)c(C)c1 (stereo not drawn)	i
CC(=O)C1=C(O)C(=O)N(c2ccc(Br)cc2)C1c1ccc(C)cc1 (stereo not drawn)	i
CC1(C)CC(=O)C2=C(C1)N=C1c3ccccc3C(=O)C1C2c1cccc([N+](=O)[O-])c1 (stereo not drawn)	i
COc1ccc(CNc2ccc3c(c2)CCC3)cc1	i
SMILES	Algae TAG accum
Clc1ccc(CN2CCCCCCC2)cc1	i
CCOc1ccccc1C(=O)NC1CCC(NC(=O)c2ccccc2OCC)CC1 (stereo not drawn)	i
CC1CCC(N2CCN(Cc3ccccc3)CC2)CC1 (stereo not drawn)	+
COc1cc(C(=O)Nc2ccccc2[N+](=O)[O-])ccc1OCc1ccc(Cl)cc1	i
CCC(C)N1CCN(CC2CC3C=CC2C3)CC1 (stereo not drawn)	i
CNCC(=O)NC12CC3CC(CC(C3)C1)C2	i
CCOc1ccc(N(CC(=O)Nc2ccccc2OC)S(=O)(=O)c2ccc(Cl)cc2)cc1	i
O=S(=O)(c1cc(Cl)ccc1Cl)N1CCN(c2ccccc2)CC1	i
O=[N+]([O-])c1ccc(CNC2CCCc3ccccc32)cc1 (stereo not drawn)	i
CN1CCC(N(C)Cc2cccc(Oc3ccccc3)c2)CC1	+
Cc1ccc(C)c(N2CCN(C3CCCCCC3)CC2)c1	+
COc1ccccc1CN1CCC(C(=O)N(CCN(C)C)Cc2ccccc2)CC1	i
COc1ccc(C(=O)N2CCc3ccccc32)cc1I	i
CCOc1ccc(NC(=O)c2ccc(OC)c(I)c2)cc1	i
Cc1ccc(NC(=O)C(=O)NCCc2ccc(Cl)cc2)cc1C	i
c1ccc(N2CCN(Cc3ccsc3)CC2)cc1	+
O=C1C(=O)N(Cc2ccc(F)cc2)c2ccc(Br)cc21	i
COc1cccc(C(=O)Nc2nnc(-c3ccc(Cl)c(Cl)c3)s2)c1	i
O=C1C2C3CCC(C3)C2C(=O)N1c1nccs1 (stereo not drawn)	+
CCC(C)c1ccc(NC(=O)c2ccc([N+](=O)[O-])cc2Cl)cc1 (stereo not drawn)	i
COc1ccccc1CN1CCC(C(=O)N2CCN(c3ccccc3F)CC2)CC1	i
O=C(NCCCN1CCCC1)c1ccc(Br)cc1	i
CCCCc1nc(SCC(=O)c2ccccc2)n[nH]1	i
CC1(c2ccccc2NC(=O)c2ccccc2Cl)CC1	i
CCCCOc1ccc(N2C(=O)CC(N3CCOCC3)C2=O)cc1 (stereo not drawn)	i
SMILES	Algae TAG accum
COc1cccc(N2CCN(C3CCCC(C)C3)CC2)c1 (stereo not drawn)	+
CC(=O)Nc1ccc(S(=O)(=O)Nc2cc([N+](=O)[O-])ccc2C)cc1	+
Cc1ccc(C)c(OCC(=O)c2ccccc2)c1	i
C1=CC2CC1CC2CN1CCN(C2CCC(c3ccccc3)CC2)CC1 (stereo not drawn)	+
CCOc1cc(C2C(=C(O)c3ccc(OC)c(C)c3)C(=O)C(=O)N2CCN(C)C)ccc1O (stereo not drawn)	i
Nn1c(SCC(=O)NC23CC4CC(CC(C4)C2)C3)nnc1-c1ccc(Cl)cc1Cl	+
O=C(NC1CCCCC1)c1ccc([N+](=O)[O-])o1	i
Cc1cc(Br)ccc1OCCCN1CCOCC1	i
CC1CCCN(CCCOc2ccc([N+](=O)[O-])cc2)C1 (stereo not drawn)	i
Cc1nc2c(oc3nc(-c4ccoc4)c4c(c32)CC(C)(C)OC4)c(-c2ccccc2)c1C(=O)O	i
CCC(C)c1ccccc1OCCN1CCCC1 (stereo not drawn)	i
O=C1C(=O)N(c2ccccn2)C(c2cccc(F)c2)C1=C(O)c1ccccc1 (stereo not drawn)	i
COc1ccccc1-c1c(C)[nH]n2c(=O)c3c(nc12)CCC3	i
c1ccc(COc2ccc(OCCCCN3CCOCC3)cc2)cc1	i
COc1ccc(N2CCN(Cc3cc(OC)cc(OC)c3)CC2)cc1	i
Cc1cccc(NC(=O)COc2ccc(Br)cc2)c1C	i
CC1(C)Cc2c(c(N3CCOCC3)nc3sc(C(=O)NN)cc23)CO1	i
CC(=O)C1=C(O)C(=O)N(c2cccc(C(=O)O)c2)C1c1ccc(Br)cc1 (stereo not drawn)	i
CCOc1ccc(NS(=O)(=O)c2ccc(NC(=O)c3ccc(F)cc3)cc2)cc1	i
O=C(c1ccc([N+](=O)[O-])cc1)N1CCN(CCO)CC1	i
Cc1cc(Cl)ccc1OCCN1CCNCC1	i
COc1ccccc1N1CCN(C2CCN(Cc3cccc(Cl)c3)CC2)CC1	+
O=C(Nc1ccccc1C(=O)NCCCCO)c1ccc(Br)cc1	i
O=[N+]([O-])c1ccc(CN2CCN(c3ncccn3)CC2)cc1	i
COc1cc(-c2ccc(NC(=O)c3ccco3)c(OC)c2)ccc1NC(=O)c1ccco1	+
SMILES	Algae TAG accum
C1=CC2CC1CC2CN1CCN(c2ccccc2)CC1 (stereo not drawn)	+
Cc1c(C(=O)Nc2ccc(F)c(F)c2)cccc1[N+](=O)[O-]	+
Cc1ccc(Cc2cnc(NC(=O)c3ccccc3I)s2)cc1	i
O=C(Nc1nc2c(s1)CCCC2)c1cccc(Cl)c1	i
COc1ccc(OCC(=O)Nc2ccc([N+](=O)[O-])cc2Cl)cc1	i
COc1ccc2nc(NC(=O)CNC(=O)C3CCCCC3)sc2c1	i
COc1ccc(CN2CCN(Cc3cc(OC)c(OC)cc3[N+](=O)[O-])CC2)cc1OC	i
Cc1cc(Cl)cc(Cl)c1OCC(=O)O	i
CCOc1ccccc1NC(=O)CN(c1cc(Cl)ccc1C)S(C)(=O)=O	i
NC(=O)c1ccccc1NC(=O)c1ccc(C(=O)Nc2ccccc2C(N)=O)cc1	i
O=C(Nc1ccc2c(c1)OCO2)c1c(Cl)cccc1Cl	i
O=C(Nc1ccc(F)c(F)c1)c1ccc2c(c1)OCO2	i
O=C(Nc1c[nH]c(=O)[nH]c1=O)c1cccs1	i
O=C(Nc1nc(-c2ccc(F)cc2)cs1)c1ccc2c(c1)OCO2	i
Oc1ccc(Br)cc1CN1CCN(CC2CC3C=CC2C3)CC1 (stereo not drawn)	+
O=C(COc1ccc(Cl)cc1Br)NCCN1CCOCC1	i
